Activity calls are given as the source filed them. Cut-off read from the data, not from the text of the source: active = inhibition above about 44%; inactive = the rest.
What follows are compounds tested against Steroidogenic factor 1 (Homo sapiens) (UniProt Q13285) (assay: inverse agonism at SF1 nuclear receptor – cell-based, luminescence, high throughput, counter-screen for LRH-1 inverse agonist project (AID 651614;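 note: cells cotransfected with StAR promoter reporter and SF1 expression vector; 0% = vehicle on cells with receptor and 100% = vehicle on cells lacking receptor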)). Conditions: cell-based SF1 luciferase reporter, at 3.6 µM, active compounds read high.
Sequence of Steroidogenic factor 1 (Homo sapiens) (Q13285 whole entry, looked up): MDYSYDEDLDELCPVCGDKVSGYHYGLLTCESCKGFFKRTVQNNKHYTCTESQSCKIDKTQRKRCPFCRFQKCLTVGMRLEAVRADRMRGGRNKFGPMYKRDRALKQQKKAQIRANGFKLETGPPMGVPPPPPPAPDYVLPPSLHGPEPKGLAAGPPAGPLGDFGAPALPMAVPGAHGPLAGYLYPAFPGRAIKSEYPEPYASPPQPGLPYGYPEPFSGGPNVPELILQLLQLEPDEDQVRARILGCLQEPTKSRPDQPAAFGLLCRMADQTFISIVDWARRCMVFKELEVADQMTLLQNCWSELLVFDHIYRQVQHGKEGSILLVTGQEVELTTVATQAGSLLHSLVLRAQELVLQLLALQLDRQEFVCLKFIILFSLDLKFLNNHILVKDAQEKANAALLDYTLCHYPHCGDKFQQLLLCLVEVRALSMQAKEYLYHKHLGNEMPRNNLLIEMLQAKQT
In the case of `Cc1ccc(S(=O)(=O)NCc2ccncc2)c(C)c1C`, the inhibition is reported as 59.5% (active).
`Nc1nc(-c2ccccc2)c(CCCOc2ccc(NC(=O)CBr)cc2)c(=O)[nH]1` was tested, and the inhibition was 48.9% (active).
In the case of `O=[N+]([O-])c1ccc(Sc2nnnn2-c2ccccc2)c(Cl)c1`, the inhibition is reported as 37.7% (inactive).
In the case of `COc1ccnc(Oc2ccccc2)c1C(=O)N/C=N/OCc1ccccc1F`, the inhibition is reported as 48.8% (active).
For `CCC(c1nnnn1-c1c(C)cccc1C)N1CCN(c2ccc(C(F)(F)F)cc2[N+](=O)[O-])CC1` (stereo not given), the inhibition was 5.25% (inactive).
In the case of `CCC(=O)Nc1nnc(SCC(=O)NCCc2ccc(OC)c(OC)c2)s1`, the inhibition is reported as 57.3% (active).
For `COc1ccc(-c2cc3ccccc3oc2=O)cc1NC(=O)c1ccc([N+](=O)[O-])o1`, the inhibition was 22.5% (inactive).
`CCc1cc(=O)oc2c(C)c(OCC(=O)NCCCN3CCOCC3)ccc12` was tested, and the inhibition was 42.6% (inactive).
For `CCCc1cc(=O)oc2cc(C)cc(OCC(=O)Nc3ccccn3)c12`, the inhibition was 61.8% (active).
In the case of `NC(=O)c1oc2ccccc2c1NC(=O)c1ccc([N+](=O)[O-])o1`, the inhibition is reported as 69.1% (active).
In the case of `CCOC(=O)N1CCN(C(=O)CCl)CC1`, the inhibition is reported as 57.9% (active).
In the case of `CN(C)c1ccc(C=c2c3ccccc3n3c2cc(-c2ccc(Cl)cc2)[n+]3C)cc1`, the inhibition is reported as 69% (active).
`COc1ccc(NC(=O)CSc2ncnc3c2cnn3Cc2ccccc2)cc1` was tested, and the inhibition was 62.2% (active).
In the case of `COc1cc(C2c3cc4c(cc3OC(NNC(N)=S)C2C)OCO4)cc(OC)c1OC` (stereo not given), the inhibition is reported as 44.2% (active).
In the case of `CC(=O)Nc1cc(-c2ccccc2N(C)C)cn2c(-c3ccc(S(C)(=O)=O)cc3)cnc12`, the inhibition is reported as 36.5% (inactive).
